Where “and” joins values, the source holds several entries; their conditions need not be identical. Equal values may be shown once. Records with an inconclusive call do not appear. More than one record can exist for a structure, and the calls need not agree. Calls of active or inactive are those of the source. How the source made its calls: active means hit-call score of the fitted dose curve at least 0.9, where 1 is the maximum; inconclusive means response in the unintended direction; inactive means score below 0.9.
read-out: xenobiotic metabolism (CYP1A1), CYP1A1 (gene 1543); assay: CLD_CYP1A1_6hr: CellzDirect (CLD) Gene Expression Assay for xenobiotic metabolism (CYP1A1) at 6 hours (AID 2283661);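 on AC50: potency for transcript induction above DMSO vehicle baseline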
Protocol: CLD_6hr is a cell-based, multiplexed-readout assay that uses hepatocyte, a human liver primary cell, with measurements taken at 6 hours after chemical dosing in a 96-well plate.CLD_CYP1A1_6hr is one of 16 assay component(s) measured or calculated from the CLD_6hr assay. It is designed to make measurements of mRNA induction, a form of inducible reporter, as detected with chemiluminescence signals by Quantitative Nuclease Protection Assay (qNPA) technology.Data from the assay component CLD_CYP1A1_6hr was analyzed at the endpoint, CLD_CYP1A1_6hr, in the positive analysis fitting direction relative to DMSO as the negative control and baseline of activity. Using a type of inducible reporter, gain-of-signal activity can be used to understand changes in the reporter gene as they relate to the gene CYP1A1. Furthermore, this assay endpoint can be referred to as a primary readout. To generalize the intended target to other relatable targets, this assay endpoint is annotated to the cyp intended target family, where subfamily is xenobiotic metabolism.
Human hepatocyte cultures were treated daily for two consecutive days with fresh dosing solutions containing appropriate concentrations of the 320 ToxCast chemicals (chemical identities were blinded to CellzDirect and other ToxCast collaborators), vehicle control (0.2% DMSO), and positive control inducers as summarized in Table 1. Due to the large number of treatment groups and chemicals examined, the ToxCast chemicals were divided into two groups (spanning two independent cultures of hepatocytes from separate donor preparations (Hu778: ToxCast plates 1 and 2; Hu776: ToxCast plates 3 and 4). Each preparation of human hepatocyte cultures was treated with respective vehicle control, medium only control, set of six positive controls/reference chemicals for the five hepatic receptor pathways, and a subset of eight of the ToxCast chemicals (indoxacarb, pyrithiobac-sodium, norflurazon, cyhalofop-butyl, methomyl, thiram, acetochlor, and propiconazole). These replicate data, coupled with internal replicates designed within the blinded ToxCast chemical library, provided additional data to evaluate interindividual differences between hepatocyte preparations and their potential impact on chemical profiles.Cell morphology and integrity were evaluated using phase-contrast microscopy as an indicator of hepatocyte cell health (Tyson & Green, 1987). Cultures for each treatment group (i.e., media, vehicle [0.2% DMSO], positive control inducers [multiple concentrations], and the ToxCast chemicals [multiple concentrations]) were observed and cell morphology was assessed relative to vehicle control cultures at each harvest time point (0, 6, 24, or 48 h). […] Images were evaluated at the conclusion of the study to assess changes in cell integrity and account for the effects of chemical exposure on uncharacteristic changes in concentration-dependent gene expression profiles. The results from these determinations of apparent cytotoxicity were annotated (yes/no) alongside the corresponding qNPA data for reference.At the conclusion of each treatment period, hepatocyte cultures (96-well) were washed with 1 volume of HBSS, lysed by addition of 25 ul ArrayPlate lysis buffer (HTG, Tucson, AZ), and 70 ul/well of Denaturation Oil, denatured by incubation at 95C for 10 min, and frozen at approximately -70C until analysis by nuclease protection assay (qNPA) (Roberts et al., 2007). For qNPA analysis, cell lysates were thawed at 50C for approximately 30 min, qNPA probes were added, and samples were incubated at 95C for 10 min to begin the detection process by denaturing the target RNA, dissociating the duplexes and secondary structure hybridization. At the conclusion of the hybridization period, S1 nuclease reagent was added to each sample to digest all nonprotected nucleotides at 50C for 60-90 min. […]

SMILES | AC50 | outcome
N#CC(CCc1ccc(Cl)cc1)(Cn1cncn1)c1ccccc1 (stereo not given) | 1.89 µM (active) | –
CNC(=O)ON=CC(C)(C)SC | 0.000972 µM (active) | –
CCCCNC(=O)OCC#CI | 0.851 µM (active) | inactive
COc1nc(C)nc(NC(=O)NS(=O)(=O)c2ccccc2Cl)n1 | 0.00131 µM (active) | inactive
COC(=O)c1ccccc1C(=O)OC | – | inactive
CC(Oc1ccc(Cl)cc1Cl)C(=O)O (stereo not given) | – | inactive
C#CCOS(=O)OC1CCCCC1Oc1ccc(C(C)(C)C)cc1 (stereo not given) | 3.67 µM (active) | –
CCON=C(CC)C1=C(O)CC(c2c(C)cc(C)cc2C)CC1=O (stereo not given) | – | inactive
CNC(=S)S | – | inactive
COP(N)(=O)SC (stereo not given) | – | inactive
CC1=C(C(=O)Nc2ccccc2)SCCO1 | 11.1 µM (active) | –
Cc1ccc(-c2c(Cl)nc(C#N)n2S(=O)(=O)N(C)C)cc1 | 0.105 µM (active) | –
COC(=O)C=C(C)OP(=O)(OC)OC | – | inactive
COc1nc(NC(C)C)nc(NC(C)C)n1 | 3.97 µM (active) | –
CCNc1nc(Cl)nc(NCC)n1 | 4.72 µM (active) | –
OC(c1ccc(Cl)cc1)(c1cncnc1)c1ccccc1Cl (stereo not given) | – | inactive
CC1COC(Cn2cncn2)(c2ccc(Oc3ccc(Cl)cc3)cc2Cl)O1 (stereo not given) | – | inactive
CCCCOC(=O)c1ccccc1C(=O)OCCCC | 3.36 µM (active) and 5.18 µM (active) | –

SMILES | AC50 | outcome
C=CCC1=C(C)[C@@H](OC(=O)[C@@H]2[C@@H](C=C(C)C)C2(C)C)CC1=O | – | inactive
CCOP(=S)(OCC)SCn1c(=O)oc2cc(Cl)ccc21 | 0.36 µM (active) | –
C=CCC1=C(C)C(OC(=O)C2C(C=C(C)C)C2(C)C)CC1=O (stereo not given) | – | inactive
CCOC(=O)C(Cl)Cc1cc(-n2nc(C)n(C(F)F)c2=O)c(F)cc1Cl (stereo not given) | 0.375 µM (active) | –
CC(C)Oc1cc(-n2nc(C(C)(C)C)oc2=O)c(Cl)cc1Cl | 1.57 µM (active) | –
COP(=S)(OC)Oc1nc(Cl)c(Cl)cc1Cl | 5.29 µM (active) | –
CC(C)C1(C)N=C(c2nc3ccccc3cc2C(=O)O)NC1=O (stereo not given) | – | inactive
O=C(O)c1nc(Cl)ccc1Cl | 4.04 µM (active) | inactive
N#Cc1cc(Br)c(O)c(Br)c1 | – | inactive
COc1nc(C)nc(NC(=O)NS(=O)(=O)c2ccccc2CCC(F)(F)F)n1 | 1.9 µM (active) and 287 nM (active) | inactive
CCCC1COC(Cn2cncn2)(c2ccc(Cl)cc2Cl)O1 (stereo not given) | 6.32 µM (active) | –
C=CC1(C)OC(=O)N(c2cc(Cl)cc(Cl)c2)C1=O (stereo not given) | 1.47 µM (active) | –
CS/C(C)=N/OC(=O)N(C)SN(C)C(=O)O/N=C(\C)SC | – | inactive
Fc1ccc(Oc2ccnc3cc(Cl)cc(Cl)c23)cc1 | 3.13 µM (active) | –
COc1ccc(C(c2ccc(OC)cc2)C(Cl)(Cl)Cl)cc1 | 15.8 µM (active) | –
CCNc1nc(Cl)nc(NC(C)C)n1 | 2.19 µM (active) | –
CCc1nn(C)c(C(=O)NCc2ccc(C(C)(C)C)cc2)c1Cl | 6.51 µM (active) | –
CCCCC(CC)COC(=O)c1ccccc1C(=O)OCC(CC)CCCC (stereo not given) | – | inactive

Reference: PubChem BioAssay (EPA / NIEHS)
